In publication PMC11006913:
Positions count from the first letter of the chain named.

Legend:
Assay in all cases: PBM; 200 nM protein, PBS
Conditions in all cases: dsDNA, one strand shown
SIX6 [1] = target: T1, SIX6 (Homo sapiens, UniProt O95475 114-200, L167I)
T1 sequence: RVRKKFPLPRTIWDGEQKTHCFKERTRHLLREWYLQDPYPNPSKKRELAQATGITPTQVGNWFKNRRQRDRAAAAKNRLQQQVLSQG

SIX6 [2] = target: T2, SIX6 (Homo sapiens, UniProt O95475 114-200, L143V)
T2 sequence: T1 sequence with L30V, I54L

SIX6 [3] = target: T3, SIX6 (Homo sapiens, UniProt O95475 114-200, H141N)
T3 sequence: T1 sequence with H28N, I54L

SIX6 [4] = target: T4, SIX6 (Homo sapiens, UniProt O95475 114-200, T165P)
T4 sequence: T1 sequence with T52P, I54L

SIX6 [5] = target: T5, SIX6 (Homo sapiens, UniProt O95475 114-200, L167M)
T5 sequence: T1 sequence with I54M

SIX6 [6] = target: T6, SIX6 (Homo sapiens, UniProt O95475 114-200, L143M)
T6 sequence: T1 sequence with L30M, I54L

SIX6 [7] = target: T7, SIX6 (Homo sapiens, UniProt O95475 114-200, L143I)
T7 sequence: T1 sequence with L30I, I54L

SIX6 [8] = target: T8, SIX6 (Homo sapiens, UniProt O95475 114-200, T165G)
T8 sequence: T1 sequence with T52G, I54L

SIX6 [9] = target: T9, SIX6 (Homo sapiens, UniProt O95475 114-200, T139Q)
T9 sequence: T1 sequence with T26Q, I54L

SIX6 [10] = target: T10, SIX6 (Homo sapiens, UniProt O95475 114-200, T165A)
T10 sequence: T1 sequence with T52A, I54L

SIX6 [11] = target: T11, SIX6 (Homo sapiens, UniProt O95475 114-200, L167V)
T11 sequence: T1 sequence with I54V

SIX6 [12] = target: T12, SIX6 (Homo sapiens, UniProt O95475 114-200)
T12 sequence: T1 sequence with I54L

SIX6 [13] = target: T13, SIX6 (Homo sapiens, UniProt O95475 114-200, T165I)
T13 sequence: T1 sequence with T52I, I54L

Sequence | binding signal (SIX6 [1]) | binding signal (SIX6 [2]) | binding signal (SIX6 [3]) | binding signal (SIX6 [4]) | binding signal (SIX6 [5]) | binding signal (SIX6 [6]) | binding signal (SIX6 [7]) | binding signal (SIX6 [8]) | binding signal (SIX6 [9]) | binding signal (SIX6 [10]) | binding signal (SIX6 [11]) | binding signal (SIX6 [12]) | binding signal (SIX6 [13])
ATGATACC | 11.6 upbm affinity estimate (log intensity, higher = more binding, comparable within an allelic series) | 10.5 upbm affinity estimate (log intensity, higher = more binding, comparable within an allelic series) | 11.6 upbm affinity estimate (log intensity, higher = more binding, comparable within an allelic series) | 9.82 upbm affinity estimate (log intensity, higher = more binding, comparable within an allelic series) | 11 upbm affinity estimate (log intensity, higher = more binding, comparable within an allelic series) | 11.3 upbm affinity estimate (log intensity, higher = more binding, comparable within an allelic series) | 10.6 upbm affinity estimate (log intensity, higher = more binding, comparable within an allelic series) | 11.7 upbm affinity estimate (log intensity, higher = more binding, comparable within an allelic series) | 11.5 upbm affinity estimate (log intensity, higher = more binding, comparable within an allelic series) | 11.6 upbm affinity estimate (log intensity, higher = more binding, comparable within an allelic series) | 11.4 upbm affinity estimate (log intensity, higher = more binding, comparable within an allelic series) | 11.4 upbm affinity estimate (log intensity, higher = more binding, comparable within an allelic series) | 11.3 upbm affinity estimate (log intensity, higher = more binding, comparable within an allelic series)
ACGTATCA | 11.3 upbm affinity estimate (log intensity, higher = more binding, comparable within an allelic series) | 10.3 upbm affinity estimate (log intensity, higher = more binding, comparable within an allelic series) | 11.3 upbm affinity estimate (log intensity, higher = more binding, comparable within an allelic series) | 9.82 upbm affinity estimate (log intensity, higher = more binding, comparable within an allelic series) | 10.7 upbm affinity estimate (log intensity, higher = more binding, comparable within an allelic series) | 11.1 upbm affinity estimate (log intensity, higher = more binding, comparable within an allelic series) | 10.4 upbm affinity estimate (log intensity, higher = more binding, comparable within an allelic series) | 11.3 upbm affinity estimate (log intensity, higher = more binding, comparable within an allelic series) | 11.3 upbm affinity estimate (log intensity, higher = more binding, comparable within an allelic series) | 11.2 upbm affinity estimate (log intensity, higher = more binding, comparable within an allelic series) | 11.1 upbm affinity estimate (log intensity, higher = more binding, comparable within an allelic series) | 11.1 upbm affinity estimate (log intensity, higher = more binding, comparable within an allelic series) | 11 upbm affinity estimate (log intensity, higher = more binding, comparable within an allelic series)
CCATATCA | 11.1 upbm affinity estimate (log intensity, higher = more binding, comparable within an allelic series) | 10.1 upbm affinity estimate (log intensity, higher = more binding, comparable within an allelic series) | 11.1 upbm affinity estimate (log intensity, higher = more binding, comparable within an allelic series) | 9.48 upbm affinity estimate (log intensity, higher = more binding, comparable within an allelic series) | 10.4 upbm affinity estimate (log intensity, higher = more binding, comparable within an allelic series) | 10.8 upbm affinity estimate (log intensity, higher = more binding, comparable within an allelic series) | 10.2 upbm affinity estimate (log intensity, higher = more binding, comparable within an allelic series) | 11.1 upbm affinity estimate (log intensity, higher = more binding, comparable within an allelic series) | 11 upbm affinity estimate (log intensity, higher = more binding, comparable within an allelic series) | 11 upbm affinity estimate (log intensity, higher = more binding, comparable within an allelic series) | 10.8 upbm affinity estimate (log intensity, higher = more binding, comparable within an allelic series) | 10.9 upbm affinity estimate (log intensity, higher = more binding, comparable within an allelic series) | 10.8 upbm affinity estimate (log intensity, higher = more binding, comparable within an allelic series)
GGCGCCCA | 8.76 upbm affinity estimate (log intensity, higher = more binding, comparable within an allelic series) | 8.78 upbm affinity estimate (log intensity, higher = more binding, comparable within an allelic series) | 8.67 upbm affinity estimate (log intensity, higher = more binding, comparable within an allelic series) | 8.95 upbm affinity estimate (log intensity, higher = more binding, comparable within an allelic series) | 8.83 upbm affinity estimate (log intensity, higher = more binding, comparable within an allelic series) | 8.75 upbm affinity estimate (log intensity, higher = more binding, comparable within an allelic series) | 8.8 upbm affinity estimate (log intensity, higher = more binding, comparable within an allelic series) | 8.82 upbm affinity estimate (log intensity, higher = more binding, comparable within an allelic series) | 8.81 upbm affinity estimate (log intensity, higher = more binding, comparable within an allelic series) | 8.62 upbm affinity estimate (log intensity, higher = more binding, comparable within an allelic series) | 8.78 upbm affinity estimate (log intensity, higher = more binding, comparable within an allelic series) | 8.71 upbm affinity estimate (log intensity, higher = more binding, comparable within an allelic series) | 8.73 upbm affinity estimate (log intensity, higher = more binding, comparable within an allelic series)
ATGGCCCG | 8.97 upbm affinity estimate (log intensity, higher = more binding, comparable within an allelic series) | 8.9 upbm affinity estimate (log intensity, higher = more binding, comparable within an allelic series) | 9.08 upbm affinity estimate (log intensity, higher = more binding, comparable within an allelic series) | 9.03 upbm affinity estimate (log intensity, higher = more binding, comparable within an allelic series) | 9 upbm affinity estimate (log intensity, higher = more binding, comparable within an allelic series) | 8.97 upbm affinity estimate (log intensity, higher = more binding, comparable within an allelic series) | 8.99 upbm affinity estimate (log intensity, higher = more binding, comparable within an allelic series) | 9.03 upbm affinity estimate (log intensity, higher = more binding, comparable within an allelic series) | 9.09 upbm affinity estimate (log intensity, higher = more binding, comparable within an allelic series) | 8.99 upbm affinity estimate (log intensity, higher = more binding, comparable within an allelic series) | 8.99 upbm affinity estimate (log intensity, higher = more binding, comparable within an allelic series) | 9 upbm affinity estimate (log intensity, higher = more binding, comparable within an allelic series) | 9.05 upbm affinity estimate (log intensity, higher = more binding, comparable within an allelic series)
GCAAAGCC | 8.97 upbm affinity estimate (log intensity, higher = more binding, comparable within an allelic series) | 8.93 upbm affinity estimate (log intensity, higher = more binding, comparable within an allelic series) | 8.96 upbm affinity estimate (log intensity, higher = more binding, comparable within an allelic series) | 9 upbm affinity estimate (log intensity, higher = more binding, comparable within an allelic series) | 9.02 upbm affinity estimate (log intensity, higher = more binding, comparable within an allelic series) | 8.9 upbm affinity estimate (log intensity, higher = more binding, comparable within an allelic series) | 8.91 upbm affinity estimate (log intensity, higher = more binding, comparable within an allelic series) | 8.9 upbm affinity estimate (log intensity, higher = more binding, comparable within an allelic series) | 9 upbm affinity estimate (log intensity, higher = more binding, comparable within an allelic series) | 8.93 upbm affinity estimate (log intensity, higher = more binding, comparable within an allelic series) | 8.94 upbm affinity estimate (log intensity, higher = more binding, comparable within an allelic series) | 8.98 upbm affinity estimate (log intensity, higher = more binding, comparable within an allelic series) | 8.92 upbm affinity estimate (log intensity, higher = more binding, comparable within an allelic series)
